SARS PLpro yeast – inhibitors of SARS-CoV papain-like protease in yeast | 330,000 compounds, 0.19% hits | Potency, µM (doses to about 32.9 µM), for the others: top-dose activity, positive = growth rescue, actives largely listed as activators | S. cerevisiae expressing SARS-CoV PLpro, growth rescue; calls by dose curve; also: potency is read from the fitted curve at half-maximal effect; 0% is about no effect; nearly all actives have a fitted effect of over 55% in size
AMA1 RON2 block – AMA1-RON2 (P. falciparum) interaction inhibition; AlphaScreen AMA1-biotinylated RON2 peptide binding; Potency, µM (highest dose often 58.2 µM), for the others: at the highest dose activity change, negative = inhibition, most hits filed as inhibitors; 360,000 compounds, 0.2% hits;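 also: potency is read from the fitted curve at half-maximal effect; 0% = vehicle wells and -100% = peptide control; nearly all actives have a fitted effect of over 45% in size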
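AMA1 (3D7) with his tag at 25 nM final met compounds first, then biotinylated RON2 peptide at 25 nM; detection used donor plus acceptor beads, 10 µg/mL apiece, read by AlphaScreen after 30 min at room temperature.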
Pf growth 96h – inhibits malaria parasite growth, 96 h. P. falciparum luciferase reporter growth, 96 h. Potency, µM (series often up to 28.7 µM), inactives show at the highest dose activity change, negative = inhibition, hits mostly inhibitors. 320,000 compounds, 6.9% hits. AID 504834; also: potency is read from the fitted curve at half-maximal effect; % is scaled to controls: 0 for no effect and ±100 for the full control effect
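96 h incubation, 37 C, 5% CO2, of luciferase-reporter P. falciparum-infected RBCs (2% hematocrit, 0.05% parasitemia final) with test compounds; endpoint luminescence.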
Shiga inhibitor – blocks Shiga toxin action in Vero cells; inhibition, % at 38.7 µM; 290,000 compounds, 9.2% hits; Vero cells, Shiga toxin protein synthesis inhibition reporter; in the data active = inhibition mostly above about 28%, no sharp cut-off; inactive = mostly below about 43%; also: 0% is about no effect
CHX counter – affects cycloheximide protein synthesis inhibition readout, counter-screen; 300,000 compounds, 12% hits; AID 2314; max response, %; cell reporter, cycloheximide protein synthesis inhibition counterscreen; in the data active = max response mostly above about 13%, no sharp cut-off; inactive = mostly below about 14%; also: read at 38.3 µM for the half of the compounds with a filed dose; 0% is about no effect
Pf growth 48h – P. falciparum growth inhibition at 48 hours (one generation); P. falciparum luciferase growth in erythrocytes, 48 h; Potency, µM (titrated, usually from 28.7 µM), for the others: at the top dose activity change, negative = inhibition, actives largely listed as inhibitors; 310,000 compounds, 5.9% hits; also: potency is read from the fitted curve at half-maximal effect; % is scaled to controls: 0 for no effect and ±100 for the full control effect
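A one-generation exposure of luciferase-tagged malaria parasites in RPMI 1640/Albumax erythrocyte culture, 37 C and 5% CO2. Inhibition is inferred from decreased luminescence after adding detection reagent.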
* = called active by the depositor; u = inconclusive; x = no result given; ! = repeats disagree; [ ] = dose if it differs, or a comment. Sampled rows, rich in hits. Any-hit rate of the full collection: about 19%. Unless noted, calls follow the shape of the dose curve; as a rule, active = well fitted curve in the direction sought with a large enough effect; inconclusive = small, poorly fitted or top-dose-only effect, or another doubt; inactive = no such curve, though single readings can be large; an effect the other way counts as inactive or inconclusive.

SMILES	SARS PLpro yeast	AMA1 RON2 block	Pf growth 96h	Shiga inhibitor	CHX counter	Pf growth 48h
CSc1ccc(S(=O)(=O)NCc2ccc(Cl)cc2Cl)cc1	-28%	29%	53%	-12	-4	x
Cc1cc(-c2n[nH]c(=S)n2/N=C/C(Cl)=C/c2ccccc2)n[nH]1	-20%	12%	u	38*	39*	-16%
O=C(N/N=C/c1cccnc1)c1ccccc1OCc1ccc(Cl)cc1	-9%	x	-20%	-6	10	u
COC(=O)c1ccc2c(=O)n(CCN3CCOCC3)c(SCC(=O)Nc3ccc(C)cc3)nc2c1	4%	1%	12µM*	-5	8	0%
O=S(=O)(c1ccc(-c2nc3ccccc3s2)cc1)N1CCCC1	-5%	1%	124%	21	24*	x
Cc1cc(C(=O)CN2C(=O)C(=O)N(Cc3ccccc3)C2=O)c(C)n1Cc1ccccc1	-4%	-3%[11.6 µM]	x	x	x	x
CCOC(=O)NC1(NC2CCCCC2)Oc2ccccc2O1	u	u	-8%	13	-1	-30%
CCNc1nc(N)nc(Oc2ccc(C(=O)OC)cc2)n1	1%	7%	0.26µM*	74*	26*	153%
Cc1ccc(CNC(=O)c2ccc(OCC3CCCO3)cc2)cc1 (stereo not drawn)	9%	7%	34%	16	15*	0%
C/C(=N\Nc1nc2ccccc2[nH]1)c1ccc2c(c1)OCO2	6%	12%	u	65*	35*	u
CCn1c(SCc2cc(=O)[nH]c3ccccc23)nc2c1c(=O)n(C)c(=O)n2C	x	15%	x	x	x	x
O=C(NCCCn1ccnc1)c1cc(-c2cccs2)on1	1%	11%	5%	154*	46*	155%
CC(NCc1ccc2c(c1)OCO2)C(=O)NC1CCCCC1 (stereo not drawn)	1%	5%	u	-6	-1	8%
COc1ccccc1/C=C/C(=O)OCC(=O)NC1CC1	1%	10%	39%	x	x	-6%
Cc1ccc(/C=C/C(=O)Nc2cc(C)on2)cc1	-3%	u	u	62*	58*	u
O=C(Nc1nccs1)C(c1ccccc1)N1CCCCC1 (stereo not drawn)	1%	1%	8%	23	9	2%
CCCCNC(=O)C(NC(=O)c1ccc(-c2ccccc2)cc1)C(=O)c1ccccc1 (stereo not drawn)	x	4%	x	x	x	x
Cc1ccc2c(c1)N(CC(=O)NCCC1=CCCCC1)C(=O)c1cccnc1O2	-13%	-29%	u	0	-2	u
COC(=O)c1ccc(/C=C/c2c(-c3ccsc3)sc3ccccc23)cc1	-4%	9%	u	9	2	u
O=C(NCCN1CCc2ccccc2C1)Nc1ccc([N+](=O)[O-])cc1	2%	-16%	u	-11	6	u
CCn1c(=NC(=O)C2COc3ccccc3O2)sc2c(OC)ccc(OC)c21 (stereo not drawn)	1%	-4%	-13%	9	-4	-22%
C=CCN(CC=C)CC(=O)Nc1cccc(Oc2cnccn2)c1	1%	18%	-22%	-4	-7	-10%
CCOc1ccc(N/C(C)=C/C(=O)c2ccc3c(c2)OCCO3)cc1	1%	-17%	u	60*	56*	112%
Cc1cc(Br)c2nc3c(c(C(=O)O)c2c1)CCCCC3	2%	-21%	8.3µM*	-5	0	-3%
COc1ccc(N2CCN(C(=O)CSc3nc4nc(C)cc(C)n4n3)CC2)cc1	-1%	1%[11.6 µM]	13µM*	x	x	u
O=C(NCC(=O)N1CCN(C(c2ccccc2)c2ccccc2)CC1)c1ccccc1Br	x	0%	x	x	x	x
CCOc1ccc(-c2nnc(NC3=NCCCCC3)o2)cc1	2%	5%	x	73*	41*	103%
